These results are taken from PubChem BioAssay (NCATS).

Experiment [1] has as its target Lysosomal acid glucosylceramidase (Homo sapiens) (UniProt P04062). The experiment can be described thus: Glucocerebrosidase-p2 (AID 348; in the data active means potency below about 10 µM; further: potency means the concentration at half of the fitted maximal effect). Conditions: purified GBA, blue fluorogenic substrate, 40 min. An outline of the steps:
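Normal human glucocerebrosidase (0.2 nM) with blue fluorogenic substrate (80 uM final) in citrate/phosphate pH 5.9 with 10mM sodium taurocholate, 0.01% tween-20; 40 min RT, NaOH/glycine stop; fluorescence Ex 365/Em 440; AC50 from a titration from 0.6 nM upwards.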

Experiment [2] in a line: NFAT Signaling Pathway (AID 444; active means well fitted curve in either direction with a large enough effect, not every such curve was filed as active;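 further: carbachol stimulus at about its EC50 of 1 µM final; on the % scale 0 is the no-effect control and ±100 the full control effect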). Conditions: Jurkat NFAT-bla M1, carbachol, beta-lactamase ratio, 5 h; at 7.69 µM (top of the series) unless noted. Summed up: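 Jurkat cells carrying an NFAT-driven β-lactamase reporter and co-transfected muscarinic M1 receptor were treated with compound plus carbachol (1 uM final, an EC50 level) for 5 h at 37 °C. CCF4 loading followed for 1 h at RT; 460/530 nm ratio gave %activity.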

Experiment [3] in a line: Stat Signaling Pathway (AID 446; active means well fitted curve in either direction with a large enough effect, not every such curve was filed as active;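 further: ME-180 cervical cancer cells given 40 pM IL-6 alongside compound; SIE-controlled beta-lactamase reporter measured as 460/530 nm FRET emission ratio; on the % scale 0 is the no-effect control and ±100 the full control effect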). Conditions: ME-180 SIE beta-lactamase reporter, IL-6 stimulated, 5 h; at 7.69 µM (top of the series) unless noted. Summed up:
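Emission at 460 and 530 nm (excitation 405 nm) reports SIE-controlled beta-lactamase in ME-180 cells. Cells received compound with 40 pM IL-6 for 5 hrs at 37 C; data scaled between 300 pM IL-6 and 125 nM JAK-inhibitor controls.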

Experiment [4] addresses Glucocorticoid receptor (Homo sapiens) (UniProt P04150). The experiment is described as follows: GR-GFP Redistribution (AID 450;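 active means compounds whose dose series gives a full or clear partial fitted curve of increased nuclear translocation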; further: potency means the concentration at half of the fitted maximal effect). The conditions noted are these: U2OS GR-GFP nuclear translocation, laser cytometry, 2 h.
Experiment [5] has the same target. The experiment can be described thus: GR-EFC Redistribution (AID 451; calls by dose curve; further: potency means the concentration at half of the fitted maximal effect). Conditions: CHO-K1 GR-EFC translocation, beta-gal luminescence, 2 h. An outline of the steps:
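CHO-K1 cells stably expressing nuclear-localized β-gal enzyme acceptor and GR fused C-terminally to the enzyme donor fragment; ligand-driven nuclear translocation restores β-gal by complementation. Compounds titrated up to 46 uM final, 2 h at 37 °C; luminescence read.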

The target in experiment [6] is Mitogen-activated protein kinase 10 (Mus musculus) (UniProt Q61831). The experiment is described as follows: JNK3 AlphaScreen Assay (AID 530; active means well fitted curve in either direction with a large enough effect, not every such curve was filed as active;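 further: kinase came from lysate of stimulated human HepG2 cells; signal reports phosphorylation of biotinylated GST-cJun 1-79 at Ser73 with 10 µM ATP; on the % scale 0 is the no-effect control and ±100 the full control effect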). Summed up: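 Phosphorylation of biotinylated GST-cJun(1-79) at Ser73 is measured by AlphaScreen proximity luminescence. Enzyme is JNK3 in HepG2 lysates activated with interleukin-1beta and tumor necrosis factor alpha; ATP is 10 uM final.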

The target in experiment [7] is Cytochrome P450 3A4 (Homo sapiens) (UniProt P08684). The experiment can be described thus: qHTS Assay for Activators of Cytochrome P450 3A4 (AID 885). Further: nearly all actives have a fitted effect of over 65% in size. An outline of the steps:
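Activators are scored by enhanced luminescence from CYP3A4 conversion of luciferin-PPXE (25uM, equal to KM) to luciferin, after 60 min at RT with an NADPH-regenerating system.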
In general terms: In qHTS, concentration-response curves come from the screen itself.

The nature of experiment [8]: qHTS Assay for Identification of Small Molecule Agonists for Hypoxia Response Element Signaling Pathway (AID 914; active means well fitted activation curve with a large enough effect in the signal ratio, with a control signal flat, not every such curve was filed as active; the % refers to the signal ratio; further: % of control where 0% means no effect). Conditions: ME-180 HRE-bla reporter, beta-lactamase ratio, CoCl2, 17 h; activation: stronger effect = higher value. Summed up:
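qHTS titration; ME-180 HRE-bla cells; EC50 CoCl2 co-treatment, 17 h at 37 degrees Celsius; CCF4 dye, ex 405nm, em 460nm and 530nm; %Activity from ratio; AC50.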

Experiment [9] in a line: qHTS Assay for Lipid Storage Modulators (AID 1519; calls by dose curve). Conditions: Drosophila S3 cells, BODIPY lipid droplet/cell ratio, laser cytometry, cells loaded with oleic acid; for activity change, negative = inhibition: at 57.5 µM (top of the series). An outline of the steps: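 Cells seeded at 5,000 per well were treated with compounds over a concentration series and loaded with oleic acid (400 uM, as added). Lipid droplet fluorescence (488 nm excitation, 500-530 nm channel) was read by laser-scanning cytometry and normalized to 20 uM Triacsin C.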

Experiment [10] deals with Dual specificity protein kinase CLK4 (Homo sapiens) (UniProt Q9HAZ1). The experiment is described as follows: qHTS Assay for Inhibitors of CDC-like Kinase 4 (Kinase-Glo Assay) (AID 1770). Further: nearly all actives have a fitted effect of over 65% in size. Further: potency means the concentration at half of the fitted maximal effect. Summed up: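 Readout: Kinase-Glo luminescence from ATP left after a 4.5 h room-temperature reaction of 25 nM Clk4 with 100 uM RS peptide and 1 uM ATP (final). Buffer: 25 mM Tris pH 7.5, 10 mM MgCl2.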

The target is the same in experiment [11]. The experiment can be described thus: qHTS Assay for Inhibitors of CDC-like Kinase 4 (ADP-Glo Assay) (AID 1771). Further: nearly all actives have a fitted effect of over 70% in size. Further: potency means the concentration at half of the fitted maximal effect. Summed up:
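Compounds are pin-transferred onto substrate mix (100 uM RS peptide, 1 uM ATP), then 25 nM Clk4 is added. After 1 hr at room temperature, ADP-Glo reagent runs 45 min, detection reagent 30 min, then luminescence is read.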

For experiment [12], the target named is Ubiquitin carboxyl-terminal hydrolase 1 (Homo sapiens) (UniProt O94782). The experiment can be described thus: Inhibitors of USP1/UAF1: Pilot qHTS (AID 504865). Further: nearly all actives have a fitted effect of over 35% in size. Further: potency means the concentration at half of the fitted maximal effect. Summed up: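 1nM USP1/UAF1 + cpd, 15 min RT; start w/ Ub-Rho 150nM final; kinetic FL 480/540 nm, 6 reads q60 s. Buffer 50mM HEPES pH 7.8, 0.5mM EDTA, 1mM TCEP, 0.01% Tween-20, 0.1 mg/ml BSA.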
Experiment [13] can be described thus: Primary qHTS for small molecule stabilizers of the endoplasmic reticulum resident proteome: Secreted ER Calcium Modulated Protein (SERCaMP) assay (AID 1508630). Further: on the % scale 0 is the no-effect control and ±100 the full control effect. An outline of the steps: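 The SH-SY5Y reporter protocol was run at 3 concentrations up to 38.3 uM (primary) or 11 concentrations (follow-up): 16 h compound, 100 nM thapsigargin for 4 h, then extracellular luciferase luminescence.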

Experiment [14] addresses Rap guanine nucleotide exchange factor 3 (Homo sapiens) (UniProt O95398). The experiment is described as follows: Confirmatory qHTS for antagonist of cAMP-regulated guanine nucleotide exchange factor 3 (EPAC1) (AID 1645880).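 Further: plate controls were DMSO only for no effect and full effect of the ATA control for full effect; nearly all actives have a fitted effect of over 55% in size.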 An outline of the steps: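 Released BODIPY-GDP fluoresces less than Rap1-bound BODIPY-GDP; the signal is followed at 480/540 nm at 5-min intervals over 30 min, after 5 min at room temperature. Reactions contain 100 nM EPAC1, 250 nM RAP1B-BODIPY-GDP and 50 uM GDP; results are normalized to ATA and DMSO.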

Experiment [15] shares this target. The experiment can be described thus: Confirmatory qHTS for agonist of cAMP-regulated guanine nucleotide exchange factor 3 (EPAC1) (AID 1645881).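 Further: EPAC1 catalysed release of BODIPY-GDP from Rap1B seen as fluorescence loss; 100% = effect of cAMP agonist control; nearly all actives have a fitted effect of over 75% in size.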
Experiment [16] has as its target Rap guanine nucleotide exchange factor 4 (Homo sapiens) (UniProt Q8WZA2). The experiment is described as follows: Confirmatory qHTS for agonist of cAMP-regulated guanine nucleotide exchange factor 4 (EPAC2) (AID 1645884).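 Further: nucleotide exchange releases bodipy-GDP from Rap1 and this lowers its fluorescence; on the % scale 0 is the no-effect control and ±100 the full control effect; nearly all actives have a fitted effect of over 65% in size.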
Experiment [17] in a line: AP1 Signaling Pathway (AID 357; active means well fitted curve in either direction with a large enough effect, not every such curve was filed as active; further: on the % scale 0 is the no-effect control and ±100 the full control effect). The conditions noted are these: ME-180 AP-1-bla reporter, EGF-induced, beta-lactamase ratio, 5 h; at 7.69 µM (top of the series) unless noted. Summed up: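 ME-180 cells with beta-lactamase reporter under AP-1 response element, stimulated with EC50 EGF; compounds tested in titration series, 5 h at 37 °C. CCF4 substrate added 2.5 h at room temperature; 460/530 nm emission ratio gave %activity and AC50.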

Experiment [18] concerns the target Rap guanine nucleotide exchange factor 4 (Homo sapiens) (UniProt Q8WZA2). The experiment can be described thus: Confirmatory qHTS for antagonist of cAMP-regulated guanine nucleotide exchange factor 4 (EPAC2) (AID 1645885). Further: on the % scale 0 is the no-effect control and ±100 the full control effect; nearly all actives have a fitted effect of over 25% in size.
Experiment [19] has as its target Cytochrome P450 1A2 (Homo sapiens) (UniProt P05177). The experiment is described as follows: p450-cyp1a2 (AID 410; calls by dose curve; further: potency means the concentration at half of the fitted maximal effect;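 on activity change, negative = inhibition: -100% = full effect of reference inhibitor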). Summed up:
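O-Demethylation of luciferin 6' methyl ether by human CYP1A2 is monitored as luciferase luminescence. Substrate sits at Km (100uM); enzyme is 20nM. Values are scaled to 57 uM furafylline as maximal inhibition.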

Experiment [20] addresses 3',5'-cyclic-AMP phosphodiesterase 4B (Homo sapiens) (UniProt Q07343). The experiment is described as follows: qHTS Assay for Inhibitors of PDE-IV (AID 607; active means well fitted activation curve with a large enough effect in the main read-out, with a control signal flat, not every such curve was filed as active; further: % of control where 0% means no effect). An outline of the steps:
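The readout is membrane depolarisation from a cAMP-sensing CNG channel, detected with a potential dye at ex 535/em 590. Cells were HEK293-derived (endogenous PDE-IV) at 1000 cells/well, titrated up to 22.9 uM final.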

Experiment [21] addresses Dual specificity protein kinase CLK4 (Homo sapiens) (UniProt Q9HAZ1). The experiment can be described thus: qHTS Assay for Inhibitors of CDC-like Kinase 4 (ADP-FP Assay) (AID 1795).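 Further: recombinant human CLK4 phosphorylating RS repeat peptide at 1 µM ATP; on the % scale 0 is the no-effect control and ±100 the full control effect; nearly all actives have a fitted effect of over 60% in size.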 Summed up: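 FP readout: Orange Transcreener ADP2 tracer (4 nM) plus ADP antibody, read after 30 min at room temperature. Kinase step: 6.25 nM Clk4, 100 uM RS peptide, 1 uM ATP, pH 7.5, 1 h.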

Setting [22] is: measured here: cell count channel max response.
Setting [23] is: measured here: lipid channel max response.

Records with an inconclusive call do not appear. Activity calls are given as the source filed them. Unless noted, the call rests on the fitted dose curve; in most records, active means well fitted curve in the direction sought with a large enough effect; inconclusive means small, poorly fitted or top-dose-only effect, or another doubt; inactive means no such curve, though single readings can be large; an effect the other way counts as inactive or inconclusive.

Chain of Rap guanine nucleotide exchange factor 3 (Homo sapiens) (O95398 whole entry, looked up): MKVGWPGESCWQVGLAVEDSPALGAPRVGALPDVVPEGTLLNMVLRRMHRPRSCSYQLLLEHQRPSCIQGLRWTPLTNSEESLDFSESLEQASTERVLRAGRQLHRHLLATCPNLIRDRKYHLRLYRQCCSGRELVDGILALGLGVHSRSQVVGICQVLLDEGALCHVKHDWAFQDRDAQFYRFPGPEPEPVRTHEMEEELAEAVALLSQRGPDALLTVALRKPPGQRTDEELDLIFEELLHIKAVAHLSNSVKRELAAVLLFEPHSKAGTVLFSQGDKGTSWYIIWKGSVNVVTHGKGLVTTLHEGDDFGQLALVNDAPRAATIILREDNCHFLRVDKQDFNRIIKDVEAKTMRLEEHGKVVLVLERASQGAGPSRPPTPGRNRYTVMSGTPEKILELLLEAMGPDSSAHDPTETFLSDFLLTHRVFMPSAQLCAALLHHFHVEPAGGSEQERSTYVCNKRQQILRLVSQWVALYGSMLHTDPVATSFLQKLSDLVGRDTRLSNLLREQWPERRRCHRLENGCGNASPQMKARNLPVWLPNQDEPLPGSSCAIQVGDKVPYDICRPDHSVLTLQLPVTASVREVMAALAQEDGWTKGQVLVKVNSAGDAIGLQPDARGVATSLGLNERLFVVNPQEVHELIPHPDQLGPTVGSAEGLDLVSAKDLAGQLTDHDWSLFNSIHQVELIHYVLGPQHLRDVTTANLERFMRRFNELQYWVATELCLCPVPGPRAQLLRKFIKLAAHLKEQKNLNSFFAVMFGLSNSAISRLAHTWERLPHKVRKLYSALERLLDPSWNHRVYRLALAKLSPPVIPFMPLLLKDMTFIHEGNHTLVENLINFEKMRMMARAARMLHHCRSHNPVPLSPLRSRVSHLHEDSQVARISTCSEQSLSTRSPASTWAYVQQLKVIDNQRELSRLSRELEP
Chain of Dual specificity protein kinase CLK4 (Homo sapiens) (Q9HAZ1 whole entry, looked up): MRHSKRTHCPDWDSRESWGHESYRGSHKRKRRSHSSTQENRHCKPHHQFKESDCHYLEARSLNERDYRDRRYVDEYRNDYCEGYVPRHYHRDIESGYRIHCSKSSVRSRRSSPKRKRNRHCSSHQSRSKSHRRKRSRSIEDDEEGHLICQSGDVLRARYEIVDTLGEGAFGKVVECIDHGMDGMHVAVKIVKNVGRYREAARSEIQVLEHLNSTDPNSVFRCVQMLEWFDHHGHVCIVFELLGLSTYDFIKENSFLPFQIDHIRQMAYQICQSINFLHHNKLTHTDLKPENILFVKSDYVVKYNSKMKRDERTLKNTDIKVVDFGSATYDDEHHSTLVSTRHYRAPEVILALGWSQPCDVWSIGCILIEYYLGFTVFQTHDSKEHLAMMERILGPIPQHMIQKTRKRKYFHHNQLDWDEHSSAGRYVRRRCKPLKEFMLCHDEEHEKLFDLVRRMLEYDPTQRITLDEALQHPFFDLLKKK
Chain of Lysosomal acid glucosylceramidase (Homo sapiens) (P04062 whole entry, looked up): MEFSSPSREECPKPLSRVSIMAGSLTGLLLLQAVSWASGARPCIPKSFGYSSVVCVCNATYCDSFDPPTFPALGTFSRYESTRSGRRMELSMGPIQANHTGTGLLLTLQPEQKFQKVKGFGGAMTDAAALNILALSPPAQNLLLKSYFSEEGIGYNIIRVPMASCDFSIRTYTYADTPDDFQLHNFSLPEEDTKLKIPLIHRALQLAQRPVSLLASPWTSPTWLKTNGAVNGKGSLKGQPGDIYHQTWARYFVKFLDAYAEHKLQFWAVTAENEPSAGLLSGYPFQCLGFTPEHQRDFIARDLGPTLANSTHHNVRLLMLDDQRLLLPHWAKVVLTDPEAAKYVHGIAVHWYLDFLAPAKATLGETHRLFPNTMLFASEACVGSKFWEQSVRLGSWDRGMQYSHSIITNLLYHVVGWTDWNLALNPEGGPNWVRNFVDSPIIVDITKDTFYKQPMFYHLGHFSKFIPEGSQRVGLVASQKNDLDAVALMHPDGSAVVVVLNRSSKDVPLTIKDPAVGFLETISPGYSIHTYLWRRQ
Chain of Rap guanine nucleotide exchange factor 4 (Homo sapiens) (Q8WZA2 whole entry, looked up): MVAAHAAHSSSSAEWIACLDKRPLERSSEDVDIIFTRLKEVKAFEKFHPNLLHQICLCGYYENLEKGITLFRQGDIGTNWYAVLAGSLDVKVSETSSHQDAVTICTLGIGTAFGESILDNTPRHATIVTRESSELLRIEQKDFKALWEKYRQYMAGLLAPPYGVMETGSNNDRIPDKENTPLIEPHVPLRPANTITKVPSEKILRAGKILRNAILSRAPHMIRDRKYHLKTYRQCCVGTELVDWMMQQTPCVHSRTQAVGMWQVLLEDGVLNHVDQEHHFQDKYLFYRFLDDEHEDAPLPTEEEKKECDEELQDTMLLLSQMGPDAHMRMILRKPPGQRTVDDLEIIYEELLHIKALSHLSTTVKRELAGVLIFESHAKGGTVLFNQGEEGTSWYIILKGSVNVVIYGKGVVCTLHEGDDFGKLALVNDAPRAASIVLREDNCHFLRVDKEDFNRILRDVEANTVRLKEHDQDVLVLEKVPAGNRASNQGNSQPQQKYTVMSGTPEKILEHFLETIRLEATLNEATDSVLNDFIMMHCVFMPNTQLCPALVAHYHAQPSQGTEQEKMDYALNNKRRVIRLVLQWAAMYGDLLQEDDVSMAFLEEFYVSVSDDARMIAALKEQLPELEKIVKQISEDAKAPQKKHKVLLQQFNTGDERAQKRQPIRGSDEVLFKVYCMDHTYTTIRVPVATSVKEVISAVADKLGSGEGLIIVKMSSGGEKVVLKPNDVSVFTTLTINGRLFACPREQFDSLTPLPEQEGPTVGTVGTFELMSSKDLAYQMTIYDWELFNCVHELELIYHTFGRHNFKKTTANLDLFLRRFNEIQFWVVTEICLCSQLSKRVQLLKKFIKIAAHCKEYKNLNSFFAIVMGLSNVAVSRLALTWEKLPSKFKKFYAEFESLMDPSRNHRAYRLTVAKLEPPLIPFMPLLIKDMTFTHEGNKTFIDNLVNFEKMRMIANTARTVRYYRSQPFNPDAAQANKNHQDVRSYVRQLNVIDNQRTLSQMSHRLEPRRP
Chain of Glucocorticoid receptor (Homo sapiens) (P04150 whole entry, looked up): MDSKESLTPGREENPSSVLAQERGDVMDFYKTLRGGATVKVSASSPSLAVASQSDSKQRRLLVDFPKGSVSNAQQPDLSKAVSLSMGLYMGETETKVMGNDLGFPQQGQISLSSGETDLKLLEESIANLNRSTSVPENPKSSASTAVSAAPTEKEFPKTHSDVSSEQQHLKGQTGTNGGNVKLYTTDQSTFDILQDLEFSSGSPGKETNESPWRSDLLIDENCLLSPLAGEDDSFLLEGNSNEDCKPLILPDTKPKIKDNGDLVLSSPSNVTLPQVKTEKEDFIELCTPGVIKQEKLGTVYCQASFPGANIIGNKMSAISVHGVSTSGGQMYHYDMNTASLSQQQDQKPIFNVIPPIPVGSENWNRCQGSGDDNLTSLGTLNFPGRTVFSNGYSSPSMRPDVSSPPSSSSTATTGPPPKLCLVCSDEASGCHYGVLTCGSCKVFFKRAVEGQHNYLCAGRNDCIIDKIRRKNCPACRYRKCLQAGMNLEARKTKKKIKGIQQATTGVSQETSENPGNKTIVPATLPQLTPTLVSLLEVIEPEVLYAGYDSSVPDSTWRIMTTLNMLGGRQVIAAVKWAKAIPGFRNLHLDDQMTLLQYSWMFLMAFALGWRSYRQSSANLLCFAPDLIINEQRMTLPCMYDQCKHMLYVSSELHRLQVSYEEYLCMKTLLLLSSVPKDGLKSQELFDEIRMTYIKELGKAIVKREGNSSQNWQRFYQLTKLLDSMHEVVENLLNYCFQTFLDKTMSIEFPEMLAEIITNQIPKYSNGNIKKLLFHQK
Chain of Cytochrome P450 3A4 (Homo sapiens) (P08684 whole entry, looked up): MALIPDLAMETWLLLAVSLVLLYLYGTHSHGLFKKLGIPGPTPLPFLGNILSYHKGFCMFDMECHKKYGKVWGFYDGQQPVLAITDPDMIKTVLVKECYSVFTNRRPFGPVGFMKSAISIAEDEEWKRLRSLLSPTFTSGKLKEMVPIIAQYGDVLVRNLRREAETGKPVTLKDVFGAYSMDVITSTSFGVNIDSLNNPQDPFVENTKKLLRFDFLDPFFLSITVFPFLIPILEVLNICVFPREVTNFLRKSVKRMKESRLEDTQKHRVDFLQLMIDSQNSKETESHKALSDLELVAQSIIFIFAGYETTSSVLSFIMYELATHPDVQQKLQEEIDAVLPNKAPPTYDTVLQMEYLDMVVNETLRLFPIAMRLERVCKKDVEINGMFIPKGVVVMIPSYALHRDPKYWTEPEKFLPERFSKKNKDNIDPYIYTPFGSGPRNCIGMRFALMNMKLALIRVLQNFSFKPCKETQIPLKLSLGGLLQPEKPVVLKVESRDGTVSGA
Chain of Ubiquitin carboxyl-terminal hydrolase 1 (Homo sapiens) (O94782 whole entry, looked up): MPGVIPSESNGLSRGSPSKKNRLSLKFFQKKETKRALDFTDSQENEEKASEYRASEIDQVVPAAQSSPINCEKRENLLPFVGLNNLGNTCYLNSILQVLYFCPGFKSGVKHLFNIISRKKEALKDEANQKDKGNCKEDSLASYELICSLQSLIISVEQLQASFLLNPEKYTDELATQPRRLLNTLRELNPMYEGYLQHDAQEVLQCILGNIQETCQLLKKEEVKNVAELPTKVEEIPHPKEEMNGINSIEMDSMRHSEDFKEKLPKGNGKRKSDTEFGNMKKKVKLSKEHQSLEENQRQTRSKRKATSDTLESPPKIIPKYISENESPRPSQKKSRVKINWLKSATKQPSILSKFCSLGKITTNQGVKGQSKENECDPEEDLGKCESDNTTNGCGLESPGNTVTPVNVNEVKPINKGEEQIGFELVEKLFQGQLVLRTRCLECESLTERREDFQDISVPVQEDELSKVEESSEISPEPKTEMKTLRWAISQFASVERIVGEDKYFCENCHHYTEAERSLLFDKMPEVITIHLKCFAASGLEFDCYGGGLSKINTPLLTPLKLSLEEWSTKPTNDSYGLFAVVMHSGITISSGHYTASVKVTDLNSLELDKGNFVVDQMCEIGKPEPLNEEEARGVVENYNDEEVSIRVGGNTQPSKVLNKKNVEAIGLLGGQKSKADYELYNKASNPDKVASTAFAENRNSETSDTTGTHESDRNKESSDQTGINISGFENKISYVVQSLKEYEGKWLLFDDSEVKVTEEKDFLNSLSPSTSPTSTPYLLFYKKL

Regarding `FC(F)(F)c1ccccc1-c1nc(N2CCOCC2)c2ccccc2n1`, the Potency in experiment [1] is > 11.4 µM (inactive); in experiment [4], > 46 µM (inactive); in experiment [5], > 46 µM (inactive); in experiment [10], 25.1 µM (active); in experiment [11], 14.1 µM (active); in experiment [12], 31.6 µM (active). In addition, the activity change, negative = inhibition is -3.63% (inactive) in experiment [2] and 6.74% (inactive) in experiment [9]. In [3], the activity, negative = inhibition was 2.43% (inactive). The molecule was called inactive in [6], in experiment [15] and in experiment [16]. Also, the Potency entry in experiment [7], in [13] and in [14] was “inactive” throughout. Further, the activation in [8] was 9.18% (inactive). Also, the max response in experiment [9] (setting [22]) came to 22.9%; in [9] (setting [23]), 28.1%.
Regarding `COCCn1c(=O)c(CCc2ccccc2)nc2cnc(Nc3cccc(OC)c3)nc21`, the Potency in [1] is > 11.4 µM (inactive); in experiment [5], > 46 µM (inactive). Moreover, the activity change, negative = inhibition in experiment [17] is 13.2% (inactive); in experiment [2] it was 5.55% (inactive); in [9], -3.18% (inactive). Moreover, the activity, negative = inhibition in [3] is 0.869% (inactive). The molecule was called inactive in experiment [6], in experiment [15] and in experiment [16]. Also, the max response in [9] (setting [22]) turned out to be 22%; in experiment [9] (setting [23]), 18.9%. Moreover, the Potency result in [13], in [14] and in [18] was “inactive” throughout.
For the molecule `COc1ccc(C(=O)N2CCC3(CC2)CN(c2ccncc2)C3)cc1`, the Potency was > 11.4 µM (inactive) in experiment [1] and > 46 µM (inactive) in [5]. The results for the activity change, negative = inhibition in experiment [17], in [2] and in experiment [9] were 4.67% (inactive), -16% (inactive) and -1.18% (inactive), respectively. In addition, the Potency result in experiment [19], in [20], in experiment [7], in [13], in experiment [14] and in experiment [18] was “inactive” throughout. In addition, in experiment [3], the activity, negative = inhibition was 5.81% (inactive). For the same molecule, the max response was -4.69% in [9] (setting [22]) and -4.19% in [9] (setting [23]). In addition, the molecule was called inactive in experiment [15] and in experiment [16].
Regarding `CC(=O)NCCNc1cc(-c2ccccc2C(F)(F)F)ncn1`, the Potency in experiment [1] is > 11.4 µM (inactive); in experiment [19], 25.1 µM (active); in [4] it was > 46 µM (inactive); in experiment [5], > 46 µM (inactive). For the same molecule, the values for the activity change, negative = inhibition in experiment [17], in experiment [2] and in experiment [9] were 9.07% (inactive), 15.3% (inactive) and 0.0704% (inactive), respectively. For the same molecule, in experiment [3], the activity, negative = inhibition was 6.62% (inactive). The call in [6] was inactive. In addition, the Potency result in experiment [20], in [10], in [11], in experiment [21], in experiment [12] and in [13] was “inactive” throughout. Moreover, the max response in experiment [9] (setting [22]) is 5.19%; in [9] (setting [23]), 3.95%.
